Sampled rows, rich in hits. Any-hit rate of the full collection: about 14%.
Giardia FBPA inh = Giardia lamblia aldolase inhibition; A8B2U2; purified Giardia FBPA; Potency, µM (doses to about 59.6 µM), actives largely listed as inhibitors; hit rate 0.71% among 290,000; AID 2451; also: nearly all actives have a fitted effect of over 55% in size
Target sequence (A8B2U2 whole entry, looked up): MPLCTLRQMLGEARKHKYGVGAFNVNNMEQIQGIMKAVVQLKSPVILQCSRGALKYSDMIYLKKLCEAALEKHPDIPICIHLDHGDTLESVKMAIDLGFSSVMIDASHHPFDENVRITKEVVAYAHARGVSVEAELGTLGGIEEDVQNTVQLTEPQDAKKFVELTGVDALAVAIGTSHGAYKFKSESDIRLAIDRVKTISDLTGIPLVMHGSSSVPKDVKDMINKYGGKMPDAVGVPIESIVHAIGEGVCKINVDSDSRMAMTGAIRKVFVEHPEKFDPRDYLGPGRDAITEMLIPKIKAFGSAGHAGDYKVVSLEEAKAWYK
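40 nM FBPA preincubated 10 min at RT with compound (up to 57.5 uM final), then substrate plus GAPDH/TPI/NAD/arsenate coupling and diaphorase/resazurin added. Fluorescence read after 20 min at RT, 525/598 nm.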
Sm TGR inh = inhibitors of Schistosoma mansoni thioredoxin glutathione reductase; purified TGR, DTNB reduction, TNB absorbance 405 nm; Q962Y6; hit rate 3% among 360,000; AID 485364; Potency, µM (titrated, usually from 114 µM), usual class: inhibitors; also: nearly all actives have a fitted effect of over 60% in size
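Kinetic colorimetric format: TGR-catalysed, NADPH-driven DTNB reduction monitored via TNB absorbance. Enzyme dispensed at 20 nM; compound exposure 15 min at room temperature before reaction start.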
Pf growth 96h = P. falciparum growth inhibition at 96 hours | hit rate 6.9% among 320,000 | Potency, µM (highest dose often 28.7 µM), most hits filed as inhibitors | AID 504834 | P. falciparum luciferase reporter growth, 96 h
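Erythrocytes infected with luciferase-expressing P. falciparum were dispensed at 2% hematocrit and 0.05% parasitemia (final), then incubated with compounds 96 hours at 37 C in 5% CO2. Luminescence after detection reagent addition reported growth.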
Pf growth 48h = inhibits P. falciparum growth in the first generation, 48 h; hit rate 5.9% among 310,000; Potency, µM (titrated, usually from 28.7 µM), usual class: inhibitors; P. falciparum luciferase growth in erythrocytes, 48 h; AID 504832
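First compound was added to culture medium, then infected red cells at 0.1% parasitemia and 2% hematocrit (final). After incubation at 37 C under 5% CO2, luciferase detection reagent was dispensed and light output recorded.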
HCMV antiviral = inhibitors of human cytomegalovirus | AID 1259415 | hit rate 4.5% among 410,000 | activity change, negative = inhibition, % at 57.5 µM | HFF cells, HCMV-luciferase reporter, 72 h; hits give low values; in the data active = activity change below about -60%; inconclusive = no clear call, values can overlap the other calls; inactive = above about -39%
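Two compound doses tested in HFFs infected with HCMV-luciferase, MOI 1 PFU/cell, 72 h at 37C. Lysate luminescence read with OneGlo; data normalized against buffer-only and 10uM Salinomycin inhibitor controls.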
Numbers stand for hits; [ ] = remark or other dose. Unless noted, calls follow the shape of the dose curve; as a rule, active = well fitted curve in the direction sought with a large enough effect; inconclusive = small, poorly fitted or top-dose-only effect, or another doubt; inactive = no such curve, though single readings can be large; an effect the other way counts as inactive or inconclusive.

Screening O=C(CSc1n[nH]c(=O)n1C1CC1)NCc1ccccc1 returned Giardia FBPA inh inactive, Sm TGR inh inactive, Pf growth 96h inactive, Pf growth 48h inconclusive and HCMV antiviral inactive.
For Cc1nn(C)c(Oc2ccccc2)c1CCNS(=O)(=O)c1ccc(Cl)cc1 the results were Giardia FBPA inh inactive, Sm TGR inh inactive, Pf growth 96h inconclusive, Pf growth 48h inconclusive and HCMV antiviral -74.9.
`COc1ccccc1-c1nnc2sc(-c3ccc(N(C)C)cc3)nn12` gave Giardia FBPA inh inactive, Sm TGR inh inactive, Pf growth 96h 11.7µM, Pf growth 48h inconclusive and HCMV antiviral -92.9.
Screening Cc1ccc(-c2cc(C(=O)NCc3cnn(C)c3C)c3cc(Br)ccc3n2)cc1 returned Giardia FBPA inh inactive, Sm TGR inh inactive, Pf growth 96h inconclusive, Pf growth 48h inactive and HCMV antiviral inactive.
`COc1ccc(NC(=S)NCc2ccc(S(N)(=O)=O)cc2)cc1OC` gave Giardia FBPA inh inactive, Sm TGR inh inactive, Pf growth 96h inactive, Pf growth 48h inactive and HCMV antiviral inactive.
For COCCN(Cc1ccccc1)C(=O)c1cccc(S(=O)(=O)N(C)c2c(C)n(C)n(-c3ccccc3)c2=O)c1 the results were Sm TGR inh inactive, Pf growth 96h inactive, Pf growth 48h inconclusive and HCMV antiviral inactive.
COc1ccc(C(Nc2ccccn2)c2ccc3ccc(C)nc3c2O)cc1C (centres undefined) was read as Sm TGR inh 0.708µM and HCMV antiviral inactive.
Screening CC1(C(=O)NCc2ccccc2)CN(S(C)(=O)=O)CC(=O)N1Cc1cccs1 (centres undefined) returned HCMV antiviral inactive.
C[C@H]1CS(=O)(=O)CCN1/N=C\c1ccc([N+](=O)[O-])o1 was read as Giardia FBPA inh inactive, Pf growth 96h inconclusive and Pf growth 48h inconclusive.
COC(=O)[C@@H]1CC[C@H](C)[C@@H](c2ccc(C)cc2)N1C(=O)c1ccc(/C=N\O[C@@H](C)CN2CCCc3nc(C)c(C)cc32)cc1 was read as Giardia FBPA inh inactive[12.9 µM].
`COc1ccc(-c2cccc(C3CC=CC4C3C(=O)N(Cc3ccccc3)C4c3cc(C)ccc3F)c2)cc1` (centres undefined) gave Giardia FBPA inh inactive, Sm TGR inh inactive, Pf growth 96h 6.6µM and Pf growth 48h 6.6µM.
`CCOC(=O)NC1(C(F)(F)F)NC(=O)N(c2ccc(F)cc2)C1=O` (centres undefined) gave Giardia FBPA inh inactive, Sm TGR inh inactive, Pf growth 96h 4.65µM, Pf growth 48h inactive and HCMV antiviral inactive.
`Cc1ccc(SCCC(=O)NCCSCc2ccco2)cc1` gave Giardia FBPA inh inactive, Sm TGR inh inconclusive, Pf growth 96h inactive, Pf growth 48h inactive and HCMV antiviral -99.6.
`COCCCNC(=O)c1cc(-c2cccnc2)nc2ccccc12` gave Giardia FBPA inh inactive, Sm TGR inh inactive, Pf growth 96h inconclusive, Pf growth 48h inactive and HCMV antiviral inactive.
`CCCOCc1cc(CN2CCN(c3ccccc3OC)CC2)c(O)c2ncccc12` gave Sm TGR inh 40µM and HCMV antiviral -100.
Screening Cc1cccc(Cn2c(=O)c3c(nc4n3CCN4Cc3ccco3)n(C)c2=O)c1 returned Giardia FBPA inh inactive, Sm TGR inh inactive, Pf growth 96h 5.9µM, Pf growth 48h 9.3µM and HCMV antiviral inactive.
O=C(CN1CCCC1)N1CCCc2ccccc21 was read as Giardia FBPA inh inconclusive, Pf growth 96h 18.5µM, Pf growth 48h inactive and HCMV antiviral inactive.
Screening Cc1cc(NN=Cc2ccccn2)nc2c(C)cccc12 returned HCMV antiviral inactive.
For CN(c1ccccc1C(=O)Nc1ccc(CC#N)cc1)S(=O)(=O)c1ccccc1 the results were Giardia FBPA inh inactive, Sm TGR inh inactive, Pf growth 96h inactive, Pf growth 48h inactive and HCMV antiviral inactive.
Screening O=C(Nc1ccc2ccccc2c1)C(=O)c1ccccc1F returned HCMV antiviral inactive.
For COc1ccc(OC)c(S(=O)(=O)Nc2cccc3ccccc23)c1 the results were HCMV antiviral inactive.
For Cc1ccc(-c2nc3cc(Br)cnc3nc2-c2ccc(C)cc2)cc1 the results were Giardia FBPA inh inactive, Sm TGR inh inactive, Pf growth 96h 15µM, Pf growth 48h inconclusive and HCMV antiviral inactive.
For Cc1ccc2nc(CSc3nnc4ccccn34)cc(=O)n2c1 the results were Giardia FBPA inh inactive, Sm TGR inh inactive, Pf growth 96h inactive, Pf growth 48h inactive and HCMV antiviral inactive.
CCN(CCn1cccn1)C(=O)c1cc(COc2cc(C)ccc2C)on1 was read as Sm TGR inh inactive, Pf growth 96h inconclusive, Pf growth 48h inactive and HCMV antiviral inactive.
`COCCNS(=O)(=O)c1ccc(-c2ccc(C)cc2)cc1` gave Giardia FBPA inh inactive, Sm TGR inh inactive, Pf growth 48h inactive and HCMV antiviral -64.
Screening O=C(Nc1ccc(S(=O)(=O)Nc2ccc(F)cc2)cc1)c1ccc(CN2CCOCC2)cc1 returned Giardia FBPA inh inactive, Sm TGR inh inactive, Pf growth 96h inactive, Pf growth 48h inconclusive and HCMV antiviral -65.
For CC(C)NC(=S)N/N=C/c1sc(N2CCCCC2)nc1-c1cccs1 the results were Giardia FBPA inh inactive, Sm TGR inh inactive, Pf growth 96h 0.83µM, Pf growth 48h inactive and HCMV antiviral inconclusive.
`CS(=O)(=O)N1CC(=O)N2[C@@H](CO)[C@H](c3ccc(Br)cc3)[C@@H]2C1` gave HCMV antiviral inactive.
`CN(CC(=O)NCc1ccc(Cl)cc1)S(=O)(=O)c1cccc2cccnc12` gave Giardia FBPA inh inactive, Sm TGR inh inactive, Pf growth 96h inactive and HCMV antiviral inactive.
CC(C)CC(=O)Nc1cc([N+](=O)[O-])ccc1Cl was read as Giardia FBPA inh inactive, Sm TGR inh inactive, Pf growth 96h inactive, Pf growth 48h inactive and HCMV antiviral inactive.
CC(C)NC(=O)Nc1ccc2c(c1)C(=O)N([C@H](C)CO)C[C@H](C)[C@@H](CN(C)S(C)(=O)=O)O2 was read as HCMV antiviral inactive.
CCn1c(-c2ccco2)nc2ccccc21 was read as Giardia FBPA inh inactive, Sm TGR inh 32µM, Pf growth 96h inactive, Pf growth 48h inactive and HCMV antiviral inactive.
`CCOC(=O)N1CCN(CC(=O)Nc2nccs2)CC1` gave HCMV antiviral inactive.
`C=CC[C@H](CC(=O)N[C@H](CO)Cc1ccccc1)C(=O)N[C@H](COC(=O)[C@@H](CC=C)CC(=O)OC(C)(C)C)Cc1c[nH]c2ccccc12` gave HCMV antiviral inactive.
Screening O=C1NC(=O)C(=Cc2cccc(OCCOc3ccccc3)c2)C(=O)N1 returned Giardia FBPA inh inactive, Sm TGR inh 11.2µM, Pf growth 96h inactive, Pf growth 48h inactive and HCMV antiviral inactive.
